{
  "source": "paper PMC11006913",
  "assay_in_all_cases": "PBM; 200 nM protein, PBS",
  "conditions_in_all_cases": "dsDNA, one strand shown",
  "key": {"VENTX [1]": {"molecular_target": "T1, VENTX (Homo sapiens, UniProt O95231 78-163, R121Q)", "T1 sequence": "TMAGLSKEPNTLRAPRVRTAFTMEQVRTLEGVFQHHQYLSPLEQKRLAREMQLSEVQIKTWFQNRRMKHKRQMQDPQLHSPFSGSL"}, "VENTX [2]": {"molecular_target": "T2, VENTX (Homo sapiens, UniProt O95231 78-163)", "T2 sequence": "T1 sequence with Q44R"}, "VENTX [3]": {"molecular_target": "T3, VENTX (Homo sapiens, UniProt O95231 78-163, Y115F)", "T3 sequence": "T1 sequence with Y38F, Q44R"}, "HOXB6 [4]": {"molecular_target": "HOXB6 (Homo sapiens, UniProt P17509 132-218, K202E)", "sequence (P17509 132-218 K202E)": "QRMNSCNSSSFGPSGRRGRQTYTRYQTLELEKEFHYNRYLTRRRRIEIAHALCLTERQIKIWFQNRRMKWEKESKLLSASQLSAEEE"}, "VAX1 [5]": {"molecular_target": "VAX1 (Homo sapiens, UniProt Q5SQQ9 86-172)", "sequence (Q5SQQ9 86-172)": "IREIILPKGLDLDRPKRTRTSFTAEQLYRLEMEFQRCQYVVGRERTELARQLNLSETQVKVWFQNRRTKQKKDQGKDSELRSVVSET"}, "VAX1 [6]": {"molecular_target": "VAX1 (Homo sapiens, UniProt Q5SQQ9 86-172, T142I)", "sequence (Q5SQQ9 86-172 T142I)": "as the sequence (Q5SQQ9 86-172) above, with T57I counted along it"}, "VAX1 [7]": {"molecular_target": "VAX1 (Homo sapiens, UniProt Q5SQQ9 86-172, K157R)", "sequence (Q5SQQ9 86-172 K157R)": "as the sequence (Q5SQQ9 86-172) above, with K72R counted along it"}, "HOXB6 [8]": {"molecular_target": "HOXB6 (Homo sapiens, UniProt P17509 132-218)", "sequence (P17509 132-218)": "as the sequence (P17509 132-218 K202E) above, with E71K counted along it"}, "HOXA2 [9]": {"molecular_target": "HOXA2 (Homo sapiens, UniProt O43364 129-215, R185T)", "sequence (O43364 129-215 R185T)": "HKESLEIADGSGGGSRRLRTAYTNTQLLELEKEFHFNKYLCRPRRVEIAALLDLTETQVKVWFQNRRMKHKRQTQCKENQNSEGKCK"}, "HOXA4": {"molecular_target": "HOXA4 (Homo sapiens, UniProt Q00056 201-287, R217L)", "sequence (Q00056 201-287 R217L)": "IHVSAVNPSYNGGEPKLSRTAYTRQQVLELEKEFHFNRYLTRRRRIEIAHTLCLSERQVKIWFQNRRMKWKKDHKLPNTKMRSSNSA"}, "HOXA2 [10]": {"molecular_target": "HOXA2 (Homo sapiens, UniProt O43364 129-215, R185K)", "sequence (O43364 129-215 R185K)": "as the sequence (O43364 129-215 R185T) above, with T57K counted along it"}, "HOXA2 [11]": {"molecular_target": "HOXA2 (Homo sapiens, UniProt O43364 129-215, Y150S)", "sequence (O43364 129-215 Y150S)": "as the sequence (O43364 129-215 R185T) above, with Y22S, T57R counted along it"}, "HOXA2 [12]": {"molecular_target": "HOXA2 (Homo sapiens, UniProt O43364 129-215)", "sequence (O43364 129-215)": "as the sequence (O43364 129-215 R185T) above, with T57R counted along it"}, "ALX3 [13]": {"molecular_target": "ALX3 (Homo sapiens, UniProt O95076 139-225, N203Q)", "sequence (O95076 139-225 N203Q)": "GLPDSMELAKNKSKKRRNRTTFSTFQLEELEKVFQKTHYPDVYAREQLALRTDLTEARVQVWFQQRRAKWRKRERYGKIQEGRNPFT"}, "ALX3 [14]": {"molecular_target": "ALX3 (Homo sapiens, UniProt O95076 139-225)", "sequence (O95076 139-225)": "as the sequence (O95076 139-225 N203Q) above, with Q65N counted along it"}, "ALX3 [15]": {"molecular_target": "ALX3 (Homo sapiens, UniProt O95076 139-225, L168Q)", "sequence (O95076 139-225 L168Q)": "as the sequence (O95076 139-225 N203Q) above, with L30Q, Q65N counted along it"}, "ALX3 [16]": {"molecular_target": "ALX3 (Homo sapiens, UniProt O95076 139-225, L168V)", "sequence (O95076 139-225 L168V)": "as the sequence (O95076 139-225 N203Q) above, with L30V, Q65N counted along it"}, "ALX3 [17]": {"molecular_target": "ALX3 (Homo sapiens, UniProt O95076 139-225, N203S)", "sequence (O95076 139-225 N203S)": "as the sequence (O95076 139-225 N203Q) above, with Q65S counted along it"}},
  "note": "Changes are numbered by the printed parent chain.",
  "data": [
    {"sequence": "CCGCTGGC", "values": [
      {"measurement": "binding signal", "setting": "VENTX [1]", "result": "7.68 upbm affinity estimate (log intensity, higher = more binding, comparable within an allelic series)"},
      {"measurement": "binding signal", "setting": "VENTX [2]", "result": "7.51 upbm affinity estimate (log intensity, higher = more binding, comparable within an allelic series)"},
      {"measurement": "binding signal", "setting": "VENTX [3]", "result": "7.74 upbm affinity estimate (log intensity, higher = more binding, comparable within an allelic series)"},
      {"measurement": "binding signal", "setting": "HOXB6 [4]", "result": "8.89 upbm affinity estimate (log intensity, higher = more binding, comparable within an allelic series)"},
      {"measurement": "binding signal", "setting": "VAX1 [5]", "result": "6.67 upbm affinity estimate (log intensity, higher = more binding, comparable within an allelic series)"},
      {"measurement": "binding signal", "setting": "VAX1 [6]", "result": "7.05 upbm affinity estimate (log intensity, higher = more binding, comparable within an allelic series)"},
      {"measurement": "binding signal", "setting": "VAX1 [7]", "result": "6.73 upbm affinity estimate (log intensity, higher = more binding, comparable within an allelic series)"},
      {"measurement": "binding signal", "setting": "HOXB6 [8]", "result": "8.76 upbm affinity estimate (log intensity, higher = more binding, comparable within an allelic series)"}
    ]},
    {"sequence": "CGCTAGGC", "values": [
      {"measurement": "binding signal", "setting": "VENTX [1]", "result": "8.19 upbm affinity estimate (log intensity, higher = more binding, comparable within an allelic series)"},
      {"measurement": "binding signal", "setting": "VENTX [2]", "result": "8.31 upbm affinity estimate (log intensity, higher = more binding, comparable within an allelic series)"},
      {"measurement": "binding signal", "setting": "VENTX [3]", "result": "8.19 upbm affinity estimate (log intensity, higher = more binding, comparable within an allelic series)"}
    ]},
    {"sequence": "CCATTAGC", "values": [
      {"measurement": "binding signal", "setting": "VENTX [1]", "result": "12.2 upbm affinity estimate (log intensity, higher = more binding, comparable within an allelic series)"},
      {"measurement": "binding signal", "setting": "VENTX [2]", "result": "12.9 upbm affinity estimate (log intensity, higher = more binding, comparable within an allelic series)"},
      {"measurement": "binding signal", "setting": "VENTX [3]", "result": "11.9 upbm affinity estimate (log intensity, higher = more binding, comparable within an allelic series)"},
      {"measurement": "binding signal", "setting": "HOXA2 [9]", "result": "12.3 upbm affinity estimate (log intensity, higher = more binding, comparable within an allelic series)"},
      {"measurement": "binding signal", "setting": "HOXA4", "result": "11.4 upbm affinity estimate (log intensity, higher = more binding, comparable within an allelic series)"},
      {"measurement": "binding signal", "setting": "HOXA2 [10]", "result": "13.1 upbm affinity estimate (log intensity, higher = more binding, comparable within an allelic series)"},
      {"measurement": "binding signal", "setting": "HOXA2 [11]", "result": "10.6 upbm affinity estimate (log intensity, higher = more binding, comparable within an allelic series)"},
      {"measurement": "binding signal", "setting": "HOXA2 [12]", "result": "12 upbm affinity estimate (log intensity, higher = more binding, comparable within an allelic series)"},
      {"measurement": "binding signal", "setting": "VAX1 [7]", "result": "12.4 upbm affinity estimate (log intensity, higher = more binding, comparable within an allelic series)"}
    ]},
    {"sequence": "CATTAGCG", "values": [
      {"measurement": "binding signal", "setting": "VENTX [1]", "result": "11.8 upbm affinity estimate (log intensity, higher = more binding, comparable within an allelic series)"},
      {"measurement": "binding signal", "setting": "VENTX [2]", "result": "12.7 upbm affinity estimate (log intensity, higher = more binding, comparable within an allelic series)"},
      {"measurement": "binding signal", "setting": "VENTX [3]", "result": "11.6 upbm affinity estimate (log intensity, higher = more binding, comparable within an allelic series)"},
      {"measurement": "binding signal", "setting": "HOXA2 [9]", "result": "12.3 upbm affinity estimate (log intensity, higher = more binding, comparable within an allelic series)"},
      {"measurement": "binding signal", "setting": "HOXA4", "result": "11.4 upbm affinity estimate (log intensity, higher = more binding, comparable within an allelic series)"},
      {"measurement": "binding signal", "setting": "HOXA2 [10]", "result": "13.1 upbm affinity estimate (log intensity, higher = more binding, comparable within an allelic series)"},
      {"measurement": "binding signal", "setting": "HOXA2 [11]", "result": "10.7 upbm affinity estimate (log intensity, higher = more binding, comparable within an allelic series)"},
      {"measurement": "binding signal", "setting": "HOXA2 [12]", "result": "12.1 upbm affinity estimate (log intensity, higher = more binding, comparable within an allelic series)"}
    ]},
    {"sequence": "ATCGATAA", "values": [
      {"measurement": "binding signal", "setting": "VENTX [1]", "result": "10.3 upbm affinity estimate (log intensity, higher = more binding, comparable within an allelic series)"},
      {"measurement": "binding signal", "setting": "VENTX [2]", "result": "11 upbm affinity estimate (log intensity, higher = more binding, comparable within an allelic series)"},
      {"measurement": "binding signal", "setting": "VENTX [3]", "result": "10.2 upbm affinity estimate (log intensity, higher = more binding, comparable within an allelic series)"}
    ]},
    {"sequence": "CGGCGTGC", "values": [
      {"measurement": "binding signal", "setting": "VENTX [1]", "result": "8.01 upbm affinity estimate (log intensity, higher = more binding, comparable within an allelic series)"},
      {"measurement": "binding signal", "setting": "VENTX [2]", "result": "7.84 upbm affinity estimate (log intensity, higher = more binding, comparable within an allelic series)"},
      {"measurement": "binding signal", "setting": "VENTX [3]", "result": "8.12 upbm affinity estimate (log intensity, higher = more binding, comparable within an allelic series)"},
      {"measurement": "binding signal", "setting": "ALX3 [13]", "result": "7.7 upbm affinity estimate (log intensity, higher = more binding, comparable within an allelic series)"},
      {"measurement": "binding signal", "setting": "ALX3 [14]", "result": "7.74 upbm affinity estimate (log intensity, higher = more binding, comparable within an allelic series)"},
      {"measurement": "binding signal", "setting": "VAX1 [5]", "result": "7.08 upbm affinity estimate (log intensity, higher = more binding, comparable within an allelic series)"},
      {"measurement": "binding signal", "setting": "ALX3 [15]", "result": "7.73 upbm affinity estimate (log intensity, higher = more binding, comparable within an allelic series)"},
      {"measurement": "binding signal", "setting": "ALX3 [16]", "result": "7.75 upbm affinity estimate (log intensity, higher = more binding, comparable within an allelic series)"},
      {"measurement": "binding signal", "setting": "VAX1 [6]", "result": "7.28 upbm affinity estimate (log intensity, higher = more binding, comparable within an allelic series)"},
      {"measurement": "binding signal", "setting": "ALX3 [17]", "result": "7.71 upbm affinity estimate (log intensity, higher = more binding, comparable within an allelic series)"},
      {"measurement": "binding signal", "setting": "VAX1 [7]", "result": "7.16 upbm affinity estimate (log intensity, higher = more binding, comparable within an allelic series)"}
    ]}
  ]
}
